CHO-K1 Ca ag – counter-screen for M1 agonists: effect in parental CHO-K1 cells; 360,000 tested, 0.48% active; AID 602248, 2012; activation, % at 3 µM; Fluo-8 calcium fluorescence; scaled to maximal ATP response, vehicle zero; in the data active = activation above about 15%;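 also: untransfected CHO-K1 host cells lacking M1 receptor as counterscreen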
CHRM1 agonist – human M1 muscarinic receptor agonists, primary screen, Fluo-8 calcium fluorescence, CHO-K1 cells, HTS; activation, % at 3 µM; 360,000 tested, 0.33% active; CHO-K1 hM1, agonist mode; 0% DMSO, 100% acetylcholine EC100; AID 588814, 2011; Muscarinic acetylcholine receptor M1 (Homo sapiens), P11229;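 active = activation above the run's mean compound activation plus 3 SD, cut at about 16% in these data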;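 also: peak over basal fluorescence ratio within a 140 s kinetic read after compound addition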
Target sequence (P11229 whole entry, looked up): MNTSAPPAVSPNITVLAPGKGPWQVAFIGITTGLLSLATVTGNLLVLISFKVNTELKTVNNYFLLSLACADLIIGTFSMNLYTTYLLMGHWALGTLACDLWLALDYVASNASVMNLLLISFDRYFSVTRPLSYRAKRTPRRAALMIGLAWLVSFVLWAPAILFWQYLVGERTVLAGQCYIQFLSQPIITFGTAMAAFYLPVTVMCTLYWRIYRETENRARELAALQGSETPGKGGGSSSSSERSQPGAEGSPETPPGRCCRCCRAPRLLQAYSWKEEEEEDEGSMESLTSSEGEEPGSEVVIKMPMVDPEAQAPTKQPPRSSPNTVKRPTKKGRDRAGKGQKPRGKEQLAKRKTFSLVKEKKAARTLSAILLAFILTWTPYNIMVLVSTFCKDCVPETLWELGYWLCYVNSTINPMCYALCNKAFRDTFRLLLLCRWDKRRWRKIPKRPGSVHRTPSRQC
CHO-K1 Ca antag – M1 antagonist counterscreen hit in parental CHO-K1 cells; ATP-induced calcium, Fluo-8 fluorescence; inhibition, % at 3 µM; 360,000 tested, 0.6% active;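 active = inhibition above a per-plate cutoff, the plate's mean sample inhibition plus 3 SD, cut at about 24% in these data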;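 also: 0% = DMSO plus EC80 ATP and 100% = DMSO alone without ATP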
CHO-K1 Ca PAM – nonselective calcium activators in parental CHO-K1 cells, primary screen, counter-screen for M1 PAM project, cell-based, Fluo-8 calcium fluorescence, full deck, 1536-well; ATP EC20; 0% at ATP EC20, 100% at ATP max; 360,000 tested, 0.02% active; activation, % at 3 µM; AID 602247, 2012;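 active = activation above the run cutoff, the mean activation of all test compounds plus 3 SD, cut at about 40% in these data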;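 also: peak over basal fluorescence ratio in a 140 s read after ATP addition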
M1 PAM – human M1 muscarinic receptor positive allosteric modulators, primary screen, CHO-K1 cells, Fluo-8 calcium fluorescence, 1536-well | 360,000 tested, 0.088% active | AID 588819, 2011 | activation, % at 3 µM | CHO-K1 hM1, ACh EC20; 0% = ACh EC20, 100% = maximal ACh; in the data active = activation above about 19%, passing the limit was not always enough
CHRM1 antagonist – human M1 muscarinic receptor antagonists, primary screen, CHO-K1 cells, Fluo-8 calcium fluorescence, 1536-well; Muscarinic acetylcholine receptor M1 (Homo sapiens), P11229; AID 588852, 2011; inhibition, % at 3 µM; CHO-K1 hM1, ACh EC80 antagonist; 360,000 tested, 1.3% active;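 active = percent inhibition above its own plate's cutoff, namely the mean of that plate's compound wells plus 3 SD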;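 also: peak over basal fluorescence ratio during 140 s after agonist addition; 0% = ACh EC80 plus DMSO and 100% = DMSO alone without agonist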
An asterisk follows results filed as active. Compounds with a hit are over-represented: about 2.3% of the library has one in this group of screens.

SMILES	CHO-K1 Ca ag	CHRM1 agonist	CHO-K1 Ca antag	CHO-K1 Ca PAM	M1 PAM	CHRM1 antagonist
COc1ccc(C(=O)C2CCN(C(=O)Nc3ccc(C)cc3)CC2)cc1	19*	10	4	-3	10	-10
O=C(c1cc(Cl)cc(Cl)c1)N1CCC2CC1c1cc(N3CCCCC3)ccc12 (stereo not drawn)	0	-11	2	8	-33	70*
Cc1sc2ncnc(NCC3COc4ccccc4O3)c2c1C (stereo not drawn)	10	-5	27*	-5	-17	30
CCC[C@H]1CN(c2ccc(Br)cc2)C(=O)[C@@H]1CC(=O)Nc1ccc(OC)cc1	0	-2	4	5	-6	-5
CC(C)C(NC(=O)c1ccccc1)C(=O)N1CCN(C/C=C/c2ccccc2)CC1 (stereo not drawn)	0	-3	-15	6	-6	5
CCC(O)(CCN1CCCCC1)c1ccccc1 (stereo not drawn)	0	-5	-1	1	-22	76*
N#C/C(=N\Nc1ccc(Cl)cc1)C(=O)c1ccsc1	13	5	24*	-3	0	12
CCCCn1nnnc1C(c1ccccc1OC(F)(F)F)N1CCN(C/C=C/c2ccccc2)CC1 (stereo not drawn)	0	-8	-16	1	-25	16
COc1ccc(NS(=O)(=O)c2ccc(C(=O)N3CCCCCC3)cc2)cc1	18*	23*	-4	-10	-15	13
CC1(C)CC[C@]2(C(=O)O)CC[C@]3(C)C(=CC[C@@H]4[C@@]5(C)CC[C@H](O[C@@H]6O[C@H](C(=O)O)[C@@H](O)[C@H](O[C@@H]7OC[C@H](O)[C@H](O)[C@H]7O)[C@H]6O)C(C)(C)[C@@H]5CC[C@]43C)[C@@H]2C1	0	2	24*	-16	-8	19
COc1ccc(-c2noc(N3CCCC(C(=O)Nc4ccc(C(C)=O)cc4)C3)n2)cc1 (stereo not drawn)	4	-6	4	-7	-11	8
Cc1ccc(-n2nnnc2CNC(=O)c2ccc(Br)o2)cc1C	0	-3	-15	5	3	-3
CN(C)CCCN1c2ccccc2CCc2ccccc21	1	-6	5	7	-25	87*
COc1cc(/C=N/NS(=O)(=O)c2ccc(Br)cc2)ccc1O	1	1	-5	7	4	-8
COc1ccc(OC)c(N(CC(=O)NCC2CCCO2)S(=O)(=O)c2ccccc2)c1 (stereo not drawn)	1	-1	-2	2	1	0
COc1cc2c(cc1OC)-c1nnc(C)n1C1(CCCC1)C2	-1	-4	27*	-9	4	-4
CC1(C)CC(=O)C(C=NCCN2CCN(CCCCS(=O)(=O)O)CC2)=C(O)C1	0	-3	25*	-8	2	4
CC(=O)Nc1nc(-c2ccc(Cl)cc2)ns1	4	-5	-6	7	-6	4
CSc1cccc(NC(=O)C(C)NS(=O)(=O)c2ccc(F)cc2)c1 (stereo not drawn)	2	-5	-10	18	4	-8
CC1(C)Cc2c(sc3nc(-c4cccs4)n(N)c(=O)c23)CO1	16*	2	-4	-13	-22	25
CC(OC(=O)CCCOc1ccccc1)C(=O)NC(N)=O (stereo not drawn)	0	-2	28*	-5	-6	5
COCCN(C(=O)Cc1cccs1)C(C(=O)NCc1ccc(OC)cc1)c1ccc(C)cc1 (stereo not drawn)	8	-1	-14	6	0	-20
CS(=O)(=O)c1ccc(NS(=O)(=O)c2ccc(Cl)c(C(=O)NCc3ccco3)c2)cc1	0	-1	-19	-17	17	-21
Cc1ccccc1NC(=O)CC(=O)Nc1ccccc1C	1	-3	-8	7	0	2
Cc1ccc(S(=O)(=O)N2CCC(C(=O)Nc3nnc(C)s3)CC2)cc1	1	-3	-11	3	1	2
